This is part of a sample that, as a whole, favours compounds with a hit. Of some 83,000 tested, about 20% had one in any assay.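 Method: cells in 96-well plates; compound added at one concentration; 48 h incubation; percent growth measured; values under 10 scored active.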 Calls of active or inactive are those of the source.
Tested on: MDA-MB-468 breast
Experiment: NCI-60 one-dose screen, 48 h (100 = growth as untreated, 0 = no growth, -100 = all killed)
Settings: 10 µM unless noted

SMILES	growth
O=C1/C(=C/c2ccc(Cl)cc2Cl)CN(S(=O)(=O)c2ccccc2)C/C1=C\c1ccc(Cl)cc1Cl	-24.5% (active)
COc1cc(/C=C2/C(=O)Nc3ccc(Cl)cc32)ccc1OCc1ccc(Cl)cc1	87.2% (inactive)
C=C(C)c1ccc(/C=N/NC(N)=S)cc1	70.6% (inactive)
COC(=O)C(Br)(C(=O)OC)C(Br)C(Br)C(Br)c1ccccc1 (stereo not given)	7.49% (active)
CN1CCN(c2c(F)cc(NC3=C(Cl)C(=O)c4ncccc4C3=O)cc2F)CC1	-46.6% (active)
CC(=O)Nc1cc(N2CCOCC2)c2nc(NC(=O)c3[nH]c(C)c(Cl)c3Cl)sc2c1	47.7% (inactive)
CN1C(=O)/C(=C\c2nc([P+](c3ccccc3)(c3ccccc3)c3ccccc3)c(N3CCOCC3)o2)SC1=S	10.1% (inactive)
C#Cc1nc(/C=C/C(=O)c2nccn2C)cs1	-28.5% (active)
Nc1[nH]n2cc(-c3ccc(F)cc3)nc2c1N=Nc1ccc(S(N)(=O)=O)cc1	83.4% (inactive)
COC1CCN(Cc2ccc3c(NNC(=O)c4cnccn4)nc4cc(F)ccc4n23)C1 (stereo not given)	-32.1% (active)
COc1cccc(/C=C2\Oc3cc(OCCN4CCCC4)ccc3C2=O)c1	82.8% (inactive)
COc1ccc(NC(=O)c2cccc(C3CCc4c(cc(OC)c(OC)c4OC)O3)c2)cc1 (stereo not given)	22% (inactive)
CN(Cc1ccccc1)S(=O)(=O)/N=C1\NC(=O)NC1=C(Cl)Cl	22.3% (inactive)
COc1ccc(C2=Cc3ccc(OC(C)=O)cc3OC2)cc1	67.4% (inactive)
CCOc1cccc(NC2=C(Br)C(=O)C(C)=C(C)C2=O)c1	-65.7% (active)
N=C(N)N=Nc1ccc(NN=C(N)N)c2ccccc12	-27.2% (active)
CSc1cccc([N+](=O)[O-])c1	94.1% (inactive)
Cc1cc2oc(=O)cc(CP(=O)(O)O)c2cc1O	89.8% (inactive)
COc1ccc(-n2nc(C)c3c(Oc4ccc(NC(=O)Nc5c(Cl)cccc5Cl)cc4)ncnc32)cc1	107% (inactive)
CN1CCN(CCCn2c(=O)c3sc4ncccc4c3n3nnc(-c4ccccc4)c23)CC1	-62% (active)

SMILES	growth
CCN1CCN(C(=O)[C@@]2(C)CC[C@]3(C)CC[C@]4(C)C(=CC(=O)[C@@H]5[C@@]6(C)CC[C@H](OC7C[C@@H](O)[C@@H](O)C(C)O7)C(C)(C)[C@@H]6CC[C@]54C)[C@@H]3C2)CC1 (stereo not given in full)	16.9% (inactive)
COc1ccc2c(c1)c(-c1nc(-c3c[nH]c4ncccc34)cs1)cn2CCCN1CCOCC1	42% (inactive)
Cn1cc(-c2csc(-c3c[nH]c4ccc(Br)cc34)n2)c2cnccc21	-70.5% (active)
O=C(CSc1nnc(-c2cc(-c3ccccc3)nc3ccccc23)o1)c1ccc(Br)cc1	103% (inactive)
COc1cc(C2CC(c3ccc(Cl)cc3)=NN2C=O)ccc1Oc1ccnc2cc(Cl)ccc12 (stereo not given)	39.7% (inactive)
COc1ccc2nc3cc(Cl)ccc3c(NCCNCC(O)CO)c2c1 (stereo not given)	-8.61% (active)
COc1cc(-c2ccc(-c3ccc(C(=N)N)nc3)s2)cc(OC)c1OC	22.4% (inactive)
Nc1nc2ccccc2c2c(=O)c3cc(Cl)ccc3sc12	21.3% (inactive)
CC(=O)Nc1nc2c(s1)C1=CC[C@H]3[C@@H]4CC[C@H](C(C)=O)[C@@]4(C)CC[C@@H]3[C@@]1(C)CC2	69.7% (inactive)
O=C(Nc1ccc(F)cc1)Nc1ccc(Cl)c([N+](=O)[O-])c1	-3.78% (active)
CS(=O)(=O)c1ccc(-c2nc3cc(Cl)ccc3n2CC(=O)NO)cc1	96% (inactive)
CN1CCc2c(c3ccccc3c3ccccc23)C1	30.7% (inactive)
Cc1ccc(-c2nc3ccc(Cl)cc3c(=O)n2N2C(=O)CSC2c2ccccc2Cl)cc1 (stereo not given)	107% (inactive)
C=CCn1c(SCC(=O)Nc2cccc(C(=O)/C=C/c3ccc(C)cc3)c2)nc2ccccc2c1=O	76.3% (inactive)
COC(=O)/C(CCC=C(C)C)=C1\[C@@H](OC(C)=O)C[C@@]2(C)[C@H]1CC(=O)[C@H]1[C@@]3(C)CCC(N4CCCC4)[C@@H](C)[C@@H]3CC[C@@]12C (stereo not given in full)	99.7% (inactive)
CCc1nc2ccccc2[nH]1	109% (inactive)
CCN(CC)c1ccc(N=Nc2cc(Cl)ccc2Cl)c(NC(=O)CCC(=O)O)c1	107% (inactive)
CCCCCCCCCC[N+](C)(C)C	-31.3% (active)
CN(C)CCN(C)CC(C)(C)C(=O)/C=C/c1ccc(Cl)c(Cl)c1	-83.6% [100 µM] (active)
COc1cc2nccc(Oc3ccc(NC(=O)C4(C(=O)Nc5ccc(F)cc5)CC4)cc3)c2cc1OC(=O)c1ccc(N)cc1	59.3% (inactive)

— PubChem BioAssay (NCI)
